# Source: PubChem BioAssay (NCATS)
# Results filed as inconclusive are left out. Calls of active or inactive are those of the source. The call rests on the fitted dose curve; in most records, active means well fitted inhibition curve with a large enough effect; inconclusive means small, poorly fitted or top-dose-only effect; inactive means flat fitted curve, though single readings scatter.
# Test system: NIH3T3
# Assay: qHTS assay to identify novel small-molecules to repurpose for Merkel cell carcinoma treatment (AID 1296009); further: nearly all actives have a fitted effect of over 60% in size
# Settings: MCC and control cell lines, CellTiter-Glo viability, 72 h; at 44.8 µM (top of the series) unless noted
# In short: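 Cells were treated for 72 hr at 37 degree celsius with compounds in 8- or 11-point dose response. Viability was read by CellTiter-Glo luminescence, normalized to no-cell (cytotoxicity) and DMSO controls.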
row,SMILES,outcome
1,CCOC(=O)c1ccc(N(C)c2csc(-c3ccccc3)n2)cc1,inactive
2,COCC(=O)N1CCc2cc(-c3csc(NC(=O)c4cc(OC)cc(OC)c4)n3)ccc21,inactive
3,O=C(O)c1cc(O)c2cccc(O)c2c1O[C@@H]1O[C@H](CO)[C@@H](O)[C@H](O)[C@H]1O,inactive
4,CNC(=O)O[C@H]1COc2ccc(N3CCN(C4COC4)CC3)cc2[C@@H]1NC(=O)c1ccc(F)cc1,inactive
5,COC(=O)[C@@]1(O)C=CC[C@@H]2[C@@]3(C)C[C@@H](c4ccoc4)OC(=O)[C@H]3CC[C@]21C,inactive
6,CC1(C)OC(=O)C(OCC2CC2)=C1c1ccc(S(C)(=O)=O)cc1,inactive
7,CC1(O)CCC2C(C(=O)O)=COC(OC3OC(CO)C(O)C(O)C3OC(=O)/C=C/c3ccc(O)cc3)C21 (stereo not drawn),inactive [at 17.4 µM]
8,CC(=O)O[C@@H]1[C@H](O[C@@H]2O[C@H](CO)[C@@H](O)[C@H](O)[C@H]2O)[C@@H](O[C@@H]2O[C@@H](C)[C@H](O)[C@@H](O[C@@H]3O[C@H](CO)[C@@H](O)[C@H](O)[C@H]3O)[C@H]2O)[C@H](OC(=O)C23CCC4(C)C(=CCC5C6(C)CC(O)C(O[C@@H]7O[C@H](C(=O)O)[C@@H](O)[C@H](O)[C@H]7O)C(C)(C(=O)O)C6CCC54C)C2CC(C)(C)CC3O)O[C@@H]1C (stereo partly drawn),inactive [at 9.27 µM]
9,CNC(=O)Nc1ccc(OC)c(NC(=O)NC(=O)c2cc(F)c(F)cc2Cl)c1,inactive
10,C=CC(C)(O)CC/C=C(/C)C(=O)OC1C(OC2OCC(OC3OC(CO)C(O)C(O)C3O)C(OC3OCC(O)C(OC4OC(C)C(O)C(O)C4O)C3O)C2O)COC(OC(=O)C23CCC(C)(C)CC2C2=CCC4C5(C)CCC(OC6OC(CO)C(OC7OC(CO)C(O)C(OC8OCC(O)C(O)C8O)C7O)C(O)C6O)C(C)(C)C5CCC4(C)C2(C)CC3O)C1O (stereo not drawn),inactive [at 4.96 µM]
11,Nc1nonc1C(=Nc1ccc(F)c(Cl)c1)NO,inactive
12,C=C(C(=O)OC)C1CCC2(C)C(O[C@@H]3O[C@H](CO)[C@@H](O)[C@H](O)[C@H]3O)CC(=O)C(C)C2C1O (stereo partly drawn),inactive [at 17.4 µM]
13,COC(=O)[C@@H]1C2CC3c4[nH]c5ccccc5c4CCN3CC2CC[C@@H]1O (stereo partly drawn),inactive
14,COc1cc(C[C@H]2COC(=O)[C@@H]2Cc2ccc(O)c(OC)c2)ccc1O,inactive
15,CC(C)=CCc1ccc(Oc2c(O)cc(C)cc2CO)c(C(=O)O)c1O,inactive
16,C[C@@H]1O[C@@H](O[C@@H]2[C@@H](O)[C@H](O[C@@H]3[C@@H](O)[C@@H](O)[C@H](O[C@H]4[C@H](OC(=O)[C@]56CCC(C)(C)C[C@H]5C5=CCC7[C@@]8(C)C[C@H](O)[C@H](O[C@@H]9O[C@H](C(=O)O)[C@@H](O)[C@H](O)[C@H]9O)[C@@](C)(CO)C8[C@H](O)C[C@@]7(C)[C@]5(C)CC6)OC[C@H](O)[C@@H]4O)O[C@H]3C)OC[C@H]2O)[C@H](O)[C@H](O)[C@H]1O (stereo partly drawn),inactive [at 9.27 µM]
17,CC(=O)OC(CSC1CCC(=O)OC(C)CCC(=O)C1)C(=O)O (stereo not drawn),inactive
18,CCC(NC(=O)CC(NC(=O)C(CO)NC(=O)C(CC)NC(=O)c1ccc[nH]1)c1ccccc1)C(=O)O (stereo not drawn),inactive [at 17.4 µM]
